# Reference: PubChem BioAssay
# Unmarked numbers belong to inactive results. Active and inactive are the calls of the source.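 How the source made its calls: active means normalized viability below 100% at a tested concentration; inactive means the rest.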
# Assay: drug combination growth inhibition, ovarian cancer – cell-based, oncology-focused library, rucaparib conditional, profiling panel (AID 1508598)
# Conditions: patient-derived ovarian cancer cells, CellTiter-Glo viability, 144 h, hits give low values
# [1] = at 0.000305 µM, OCI-C5x cells, with rucaparib 10 µM, 100% = cells with rucaparib alone
# [2] = at 0.000305 µM, OCI-C5x cells, without rucaparib
# [3] = at 0.000305 µM, OCI-P5x cells, with rucaparib 20 µM, 100% = cells with rucaparib alone
# [4] = at 0.000305 µM, OCI-P5x cells, without rucaparib
# [5] = at 0.00122 µM, OCI-C5x cells, with rucaparib 10 µM, 100% = cells with rucaparib alone
# [6] = at 0.00122 µM, OCI-C5x cells, without rucaparib
# [7] = at 0.00122 µM, OCI-P5x cells, with rucaparib 20 µM, 100% = cells with rucaparib alone
# [8] = at 0.00122 µM, OCI-P5x cells, without rucaparib
# [9] = at 0.00488 µM, OCI-C5x cells, with rucaparib 10 µM, 100% = cells with rucaparib alone
# [10] = at 0.00488 µM, OCI-C5x cells, without rucaparib
# [11] = at 0.00488 µM, OCI-P5x cells, with rucaparib 20 µM, 100% = cells with rucaparib alone
# [12] = at 0.00488 µM, OCI-P5x cells, without rucaparib
# [13] = at 0.0195 µM, OCI-C5x cells, with rucaparib 10 µM, 100% = cells with rucaparib alone
# [14] = at 0.0195 µM, OCI-C5x cells, without rucaparib
# [15] = at 0.0195 µM, OCI-P5x cells, with rucaparib 20 µM, 100% = cells with rucaparib alone
# [16] = at 0.0195 µM, OCI-P5x cells, without rucaparib
# [17] = at 0.0781 µM, OCI-C5x cells, with rucaparib 10 µM, 100% = cells with rucaparib alone
# [18] = at 0.0781 µM, OCI-C5x cells, without rucaparib
# [19] = at 0.0781 µM, OCI-P5x cells, with rucaparib 20 µM, 100% = cells with rucaparib alone
# [20] = at 0.0781 µM, OCI-P5x cells, without rucaparib
# [21] = at 0.313 µM, OCI-C5x cells, with rucaparib 10 µM, 100% = cells with rucaparib alone
# [22] = at 0.313 µM, OCI-C5x cells, without rucaparib
# [23] = at 0.313 µM, OCI-P5x cells, with rucaparib 20 µM, 100% = cells with rucaparib alone
# [24] = at 0.313 µM, OCI-P5x cells, without rucaparib
# [25] = at 1.25 µM, OCI-C5x cells, with rucaparib 10 µM, 100% = cells with rucaparib alone
# [26] = at 1.25 µM, OCI-C5x cells, without rucaparib
# [27] = at 1.25 µM, OCI-P5x cells, with rucaparib 20 µM, 100% = cells with rucaparib alone
# [28] = at 1.25 µM, OCI-P5x cells, without rucaparib
# [29] = at 5 µM, OCI-C5x cells, with rucaparib 10 µM, 100% = cells with rucaparib alone
# [30] = at 5 µM, OCI-C5x cells, without rucaparib
# [31] = at 5 µM, OCI-P5x cells, with rucaparib 20 µM, 100% = cells with rucaparib alone
# [32] = at 5 µM, OCI-P5x cells, without rucaparib
structure (smiles),measurement,setting,value
CC(C)CC(CC(=O)NO)C(=O)N[C@@H](Cc1ccc2ccccc2c1)C(=O)N[C@@H](C)C(=O)NCCN (some centres undefined),viability,[1],123%
same,viability,[2],120%
same,viability,[3],90.2% (active)
same,viability,[4],101%
same,viability,[5],111%
same,viability,[6],110%
same,viability,[7],88.9% (active)
same,viability,[8],99.8% (active)
same,viability,[9],123%
same,viability,[10],118%
same,viability,[11],92% (active)
same,viability,[12],94.4% (active)
same,viability,[13],123%
same,viability,[14],120%
same,viability,[15],84.6% (active)
same,viability,[16],100% (active)
same,viability,[17],132%
same,viability,[18],102%
same,viability,[19],90% (active)
same,viability,[20],92.6% (active)
same,viability,[21],114%
same,viability,[22],114%
same,viability,[23],91.3% (active)
same,viability,[24],92.3% (active)
same,viability,[25],134%
same,viability,[26],112%
same,viability,[27],85.1% (active)
same,viability,[28],86% (active)
same,viability,[29],112%
same,viability,[30],110%
same,viability,[31],78.6% (active)
same,viability,[32],88.3% (active)
CO[C@H]1C[C@H]2CC[C@@H](C)[C@@](O)(O2)C(=O)C(=O)N2CCCC[C@H]2C(=O)O[C@H]([C@H](C)C[C@@H]2CC[C@H](OC(=O)C(C)(CO)CO)[C@H](OC)C2)CC(=O)[C@H](C)/C=C(\C)[C@@H](O)[C@@H](OC)C(=O)[C@H](C)C[C@H](C)/C=C/C=C/C=C/1C,viability,[1],93.5% (active)
same,viability,[2],93.2% (active)
same,viability,[3],85% (active)
same,viability,[4],85% (active)
same,viability,[5],97% (active)
same,viability,[6],95.7% (active)
same,viability,[7],77.3% (active)
same,viability,[8],69.5% (active)
same,viability,[9],88.7% (active)
same,viability,[10],91.6% (active)
same,viability,[11],71.8% (active)
same,viability,[12],56.9% (active)
same,viability,[13],93.2% (active)
same,viability,[14],88.2% (active)
same,viability,[15],71% (active)
same,viability,[16],58.4% (active)
same,viability,[17],93.3% (active)
same,viability,[18],84.7% (active)
same,viability,[19],70.8% (active)
same,viability,[20],56.6% (active)
same,viability,[21],96.4% (active)
same,viability,[22],87.6% (active)
same,viability,[23],71.6% (active)
same,viability,[24],57.7% (active)
same,viability,[25],100%
same,viability,[26],95.8% (active)
same,viability,[27],77% (active)
same,viability,[28],55.6% (active)
same,viability,[29],93.4% (active)
same,viability,[30],88% (active)
same,viability,[31],59.8% (active)
same,viability,[32],54.1% (active)
